Most compounds without a hit are left out; they make up all but 4.2% or so of the library.
V-ATPase pH: yeast V-ATPase proton transport regulation by pHLuorin | S. cerevisiae, pHLuorin cytosolic pH fluorescence | response, % at 10 µM | 0.37% of 350,000 active; in the data active = response mostly above about 7.3%, no sharp cut-off; inactive = mostly below about 5.4%; note: actives read high
tim10-1 inh: tim10-1 yeast growth inhibition. S. cerevisiae tim10-1 ts strain growth, BacTiter-Glo, 24 h. inhibition, % at 20 µM. 2.2% of 330,000 active;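 active = inhibition of at least 40%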;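 note: mutant grown at 25 °C; 0% = DMSO wells with yeast and 100% = wells holding no yeast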
NALP1 inh: blocks the NALP1 inflammasome reconstituted in yeast. 0.61% of 280,000 active. inhibition, % at 10 µM. S. cerevisiae NALP1/ASC/caspase-1 growth, X-gal OD620, 72 h; in the data active = inhibition mostly above about 24%, no sharp cut-off; inactive = mostly below about 32%
TIM10 inh: TIM10 yeast growth inhibition; S. cerevisiae TIM10 strain growth, BacTiter-Glo luminescence, 24 h; inhibition, % at 10 µM; 1.4% of 330,000 active; AID 463195;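 active = inhibition of 40% or more at the single tested concentration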;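 note: wild-type TIM10 isogenic control strain grown at permissive 25 °C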
NLRP3 yeast inh: blocks the NALP3 inflammasome reconstituted in yeast. Yeast reconstituted NLRP3/ASC/caspase-1, beta-gal luminescence, 24 h. inhibition, % at 10 µM. 0.39% of 330,000 active. AID 2825;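 active = inhibition of 50% or more; inactive = inhibition below 50%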;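 note: plate controls were induced DMSO wells for no effect and uninduced yeast grown without galactose for full effect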
tim23-1 inh: tim23-1 yeast growth inhibition. inhibition, % at 20 µM. 1.3% of 330,000 active. S. cerevisiae tim23-1 growth, BacTiter-Glo luminescence, 24 h;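 active = growth inhibition of the mutant yeast at or above 50%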;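 note: temperature-sensitive mutant grown at 25 °C; plate controls were DMSO-treated mutant yeast for no effect and medium wells lacking yeast for full effect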
tim10-1 conf: tim10-1 yeast growth inhibition, confirmed. AID 463213. shares compounds with tim10-1 inh. 56% of 7,400 active. inhibition, % at 20 µM. S. cerevisiae tim10-1 ts strain growth, BacTiter-Glo, 24 h;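 active = inhibition of yeast growth at or above a set limit in either of two repeat tests at 20 µM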;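 note: tim10-1 mutant grown at permissive 25 °C to find synthetic lethal compounds; 0% = DMSO yeast wells and 100% = medium wells without yeast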
The depositor's hits bear a star; . = no result given.

SMILES | V-ATPase pH | tim10-1 inh | NALP1 inh | TIM10 inh | NLRP3 yeast inh | tim23-1 inh | tim10-1 conf
CCc1nc(N)c(C#N)c(-c2cccn2C)c1C | -1 | 41* | . | -20 | 4 | 9 | 12
CCCN(CC(=O)Nc1ccccc1C)C(=O)CCl | -2 | 41* | 12 | 35 | -13 | 31 | 23
CN(C)c1ccc(/C=c2/sc3n(c2=O)NC2(c4ccccc4)N(C)C(=O)N(C)C2(c2ccccc2)N=3)cc1 (configuration not stated) | . | 7 | 27 | -9 | 9 | 22 | .
Cc1cc(C)c2nc(N(CCCN(C)C)C(=O)c3ccc(S(=O)(=O)N4CC(C)OC(C)C4)cc3)sc2c1 (configuration not stated) | 2 | 23 | . | 16 | 19 | 14 | .
S=C(Nc1ccccc1)Nc1ccc(OCc2ccc(Cl)cc2Cl)cc1 | 7 | 48* | 24 | 21 | 10 | 3 | 19
CC1=Nc2cc(C(=O)N3CCCCC3)ccc2Sc2ccc(C)cc21 | 1 | 45* | 18 | 10 | 11 | 32 | 0
Cc1nn(Cc2ccc(Cl)c(Cl)c2)c(C)c1NC(=O)c1sc2ccccc2c1Cl | -3 | 41* | . | 37 | 6 | 28 | 41*
CC(C)Nc1nc(-c2ccccc2)nc(-n2ccnc2)n1 | -8 | 41* | 17 | 29 | 2 | 34 | 14
O=C(CNc1cccc2ccccc12)N/N=C/C(Br)=C/c1ccccc1 | 0 | 41* | -2 | 36 | -5 | 48 | 31*
CC(C)C(c1nnnn1C1CCCC1)N1CCCc2ccccc21 (configuration not stated) | -2 | 41* | 38 | 25 | -57 | 39 | 37*
CCCC(O)(c1ccccc1)C(CN1CCOCC1)c1ccccc1 (configuration not stated) | -1 | 41* | 14 | 17 | 8 | 33 | 19
S=c1[nH]nc(C2CCCCC2)n1/N=C/C(Cl)=C\c1ccccc1 | -2 | 34 | 23 | 34 | 30 | 45 | .
CCCCCC(=O)NNC(=S)NC(=O)c1ccccc1[N+](=O)[O-] | -1 | 43* | 6 | 18 | 6 | 7 | 26
COc1ccc(-c2ccnc3nc(Sc4ncc(C(F)(F)F)cc4Cl)nn23)cc1 | 0 | 51* | -4 | 32 | 17 | 46 | 29
N/C(=N\OC(=O)c1ccc(Cl)cc1)c1cccnc1 | -1 | 65* | -15 | 33 | 6 | 50 | 62*
Cc1ccn2c(NC3CCCC3)c(-c3cccs3)nc2c1 | -1 | 46* | -16 | 21 | 18 | 33 | 31*
Nc1cc(N)nc(CS)n1 | -1 | -10 | 21 | -11 | -9 | 2 | .
CCOc1ccc(Br)cc1S(=O)(=O)NCc1ccncc1 | -5 | -48 | 6 | -77 | 15 | -308 | .
Cc1ccc(C(=O)Nc2cccc3ccccc23)o1 | 5 | -7 | . | 0 | 11 | 26 | .
CCOC(=O)c1nnc(-c2cccs2)nc1Oc1ccc(Cl)cc1 | -2 | 27 | -23 | 19 | 15 | 49 | .
Cc1cccc(OCC(=O)Nc2nccs2)c1C | 2 | 42* | 38* | 21 | -4 | 24 | 25
COc1ccc(O)c(-c2cc(-c3ccccc3[N+](=O)[O-])[nH]n2)c1 | 0 | 21 | 15 | 35 | 22 | 36 | .
CCOC(=O)c1sc(NC(=O)c2ccc(Cl)s2)cc1C | -3 | -25 | . | 3 | 5 | -13 | .
O=C(CSc1n[nH]c(-c2cccs2)n1)N1CCCC1 | -6 | -14 | . | -1 | 9 | -9 | .
Cc1ccc(S(=O)(=O)N2CCN(C(=O)COC(=O)CNC(=O)c3ccc(Cl)cc3Cl)CC2)cc1 | 6 | -1 | . | -1 | 20 | 12 | .
SMILES | V-ATPase pH | tim10-1 inh | NALP1 inh | TIM10 inh | NLRP3 yeast inh | tim23-1 inh | tim10-1 conf
Cc1cc(N)ncc1[N+](=O)[O-] | -1 | . | . | . | . | . | .
Cc1cc2ncn(-c3ncnc4sc5c(c34)CCCC5)c2cc1C | . | 37 | 4 | 19 | -9 | 40 | .
COc1ccc(S(=O)(=O)N2CCOCC2)cc1C(=O)NCC(c1ccco1)N1CCCC1 (configuration not stated) | -3 | 5 | . | 2 | 7 | 14 | .
CCCn1c(CC)nc([N+](=O)[O-])c1S(=O)(=O)c1ccccc1 | 3 | 54* | 9 | 38 | -16 | 40 | 43*
N/C(Cc1ccc(Cl)cc1)=N\OC(=O)CCc1ccccc1 | -1 | . | . | . | . | . | .
Cn1c(=O)n(C)c2cc(NC(=O)COc3ccc(Cl)cc3)ccc21 | 1 | 20 | 5 | -2 | -11 | 8 | .
CCC1=NN2C(=N)/C(=C\c3cccn3-c3cccc(Cl)c3)C(=O)N=C2S1 | 2 | 46* | -15 | 35 | 14 | 37 | 37*
Clc1ccc(Cn2c(-c3cccnc3Cl)nc3ccccc32)cc1 | 13 | 43* | 5 | 7 | 15 | 31 | 26
CC(C)Cc1ccc(C(=O)NCCOc2ccccc2)o1 | -5 | -30 | 15 | -3 | 22 | 17 | .
CC1CCCC2(C1)NC(=S)N(c1ccccc1)N2 (configuration not stated) | -2 | 55* | 6 | -3 | 23 | -3 | -34
Cc1cccc(/C=N/n2c(COc3ccccc3)n[nH]c2=S)c1 | -7 | 43* | 6 | 36 | 35 | 41 | 37*
COc1ccc(S(=O)(=O)Nc2ccc3c(c2)CC(=O)N([C@@H](C)CO)C[C@H](C)[C@@H](CN(C)S(=O)(=O)c2ccc(F)cc2)O3)cc1 | -2 | -4 | . | -1 | 8 | -1 | .
CN(C)/C=C(/C(=O)c1ccc(Cl)cc1)n1cncn1 | -1 | 6 | -4 | -13 | 21 | 12 | .
C[C@]12C(=O)N(c3ccccc3)C(=O)N1[C@@H]1c3ccccc3OC[C@@H]1[C@H]2c1ccccc1 | -2 | 21 | 8 | 12 | -1 | 29 | .
CC1CC(C)CN(S(=O)(=O)c2ccc3c(c2)CC(C)N3C(=O)C2CCC2)C1 (configuration not stated) | -1 | 43* | 4 | 21 | -8 | 46 | 12
Cc1cccc(/C=C2\CS/C(=C\c3cccc(C)c3)C2=O)c1 | -4 | 44* | -7 | 24 | 15 | 49 | 36*
O=C(N/N=C/c1ccc([N+](=O)[O-])o1)c1cn(-c2ccccc2)nc1-c1ccccc1 | 0 | 54* | 28 | 30 | -9 | 36 | 28
c1csc(-c2nc3ccccn3c2NC2CCCCC2)c1 | -6 | 48* | -1 | 31 | 21 | 27 | 33*

Screens: PubChem, several laboratories
